Assay results reported in ChEMBL document CHEMBL4513216, “Probing the Open Global Health Chemical Diversity Library for Multistage-Active Starting Points for Next-Generation Antimalarials” (ACS Infect Dis, 2020).
Screen size: about 68,000 compounds; about 2,700 (4%) showed an effect of 50% or more. Many of the other results were omitted from the sample, so strong results are more common in it than they were.

Tested on: Plasmodium berghei
Test: Screen against P. berghei liver stage (PbLuc), transformed with Luciferase, at 2uM
Assay type: functional, HepG2
Settings: tested at 2 uM

| Compound | INHIBITION [%] |
| --- | --- |
| CO[C@H]1CN(C(=O)c2cn3cc(C)ccc3n2)CC[C@@]12CCCO2 | 80.88 |
| CCc1ccc(C(C)NC(=O)N2CCC(n3cncn3)CC2)cc1 (stereo not drawn) | 38.06 |
| CCN(CC)C(CNC(=O)c1c(C)noc1C(C)C)c1ccsc1 (stereo not drawn) | -25.61 |
| N#Cc1cccc(S(=O)(=O)N2CCCCC2CCN2CCCC2)c1 (stereo not drawn) | -8.84 |
| COC(=O)c1sc(C(NC(=O)c2ccccc2)C2CC2)nc1C (stereo not drawn) | -13.12 |
| CC(C)C(=O)N1CCCC1C(=O)Nc1ccc(F)c(F)c1 (stereo not drawn) | 55.29 |
| Cc1ccc(N(C)Cc2nnnn2C2CC2)c(C)c1 | -11.28 |
| Cc1cccc(N2CCN(CCC(=O)NCc3cnc(C)cn3)CC2)c1 | -39.01 |
| CCC1(CO)CCN(C(=O)c2cc(COc3ccccc3F)[nH]n2)CC1 | -64.06 |
| Cc1noc(CCNS(=O)(=O)N2CCCC2c2ccc(C)o2)n1 (stereo not drawn) | 20.34 |
| O=C(CN1C=Nc2ccccc2S1(=O)=O)NCC1CC1 | 66.2 |
| CCc1nc(C)c(-c2nccn2CC2CCCCO2)[nH]1 (stereo not drawn) | 54.75 |
| CCC(=O)N1CCC2(C=C(C(=O)N(C)C)c3ccccc32)CC1 | -19.05 |
| CCn1ccnc1CN1CCN(C(C)C)CC1C (stereo not drawn) | -49.57 |
| Cc1cccc(Nc2ccc(C3CCCCN3)cn2)n1 (stereo not drawn) | 30.53 |
| Fc1cccc(-c2nnn3c2COC(CNCc2nccs2)C3)c1 (stereo not drawn) | -19.51 |
| CCOC(=O)c1nc(COc2c(C)occc2=O)no1 | 54.13 |

| Compound | INHIBITION [%] |
| --- | --- |
| CN(C)S(=O)(=O)N1C[C@H]2CC[C@@H](C1)N(Cc1cccc(C#N)c1)C2 | -19.83 |
| COc1ncccc1CNCc1c(C)nn(C)c1N1CCOCC1 | 40.24 |
| COc1ccccc1OCCN1CCCC(c2cc(C(N)=O)[nH]n2)C1 (stereo not drawn) | 31.51 |
| O=C(CN(C1=NCCCCC1)c1ccc(Cl)cc1)c1ccccc1 | -65.06 |
| CN(C)c1ncc(-c2cc(C(=O)NCCO)n(CC3CC3)c2)cn1 | 23.53 |
| COc1cc(-c2n[nH]c(CC#N)n2)cc(OC)c1OC | 16.72 |
| COCC(=O)N1CC2(CCN(c3ccccc3)C2)C1 | -31.82 |
| CCn1cnnc1CNC(=O)N1CCCCCC1 | -8.32 |
| Cc1cnn(C2CCCN(C(=O)c3ccc(NC4CC4)nc3)C2)c1 (stereo not drawn) | 72.31 |
| COCCN1CCN(C(=O)c2ccc(C)cc2F)[C@H]2CS(=O)(=O)C[C@H]21 | 32.26 |
| O=C1COc2c(cccc2C(=O)N2CCCCC2Cn2cccn2)N1 (stereo not drawn) | 63.93 |
| CCOC(=O)c1n[nH]cc1CN1CCOC(Cc2ccc(F)cc2)C1 (stereo not drawn) | -142.94 |
| COC(=O)c1ccc(CN2CCC(c3n[nH]c(C)n3)CC2)s1 | -54.89 |
| O=C(Nc1cc(F)ccc1OCC1CCCO1)N1CCSCC1 (stereo not drawn) | 9.23 |
| CC(=O)Nc1nc(CN2CCOC(Cn3cncn3)C2)cs1 (stereo not drawn) | -0.13 |
| Cc1ccc(CCC(=O)N2CCOCC2c2ncon2)c(C)c1 (stereo not drawn) | 35.23 |
